Only some compounds are listed: those with a hit (about 3.5% of all), similar ones and a draw of the others.
MITF primary: MITF inhibitors, primary screen, biochemical, AlphaScreen, human. AlphaScreen MITF homodimerization, bead proximity signal. Microphthalmia-associated transcription factor (Homo sapiens), O75030. inhibition, % at 2.6 µM. AID 1259374, 2018. 650,000 compounds, 0.91% hits; in the data active means inhibition above about 50%
Target sequence (O75030 whole entry, looked up): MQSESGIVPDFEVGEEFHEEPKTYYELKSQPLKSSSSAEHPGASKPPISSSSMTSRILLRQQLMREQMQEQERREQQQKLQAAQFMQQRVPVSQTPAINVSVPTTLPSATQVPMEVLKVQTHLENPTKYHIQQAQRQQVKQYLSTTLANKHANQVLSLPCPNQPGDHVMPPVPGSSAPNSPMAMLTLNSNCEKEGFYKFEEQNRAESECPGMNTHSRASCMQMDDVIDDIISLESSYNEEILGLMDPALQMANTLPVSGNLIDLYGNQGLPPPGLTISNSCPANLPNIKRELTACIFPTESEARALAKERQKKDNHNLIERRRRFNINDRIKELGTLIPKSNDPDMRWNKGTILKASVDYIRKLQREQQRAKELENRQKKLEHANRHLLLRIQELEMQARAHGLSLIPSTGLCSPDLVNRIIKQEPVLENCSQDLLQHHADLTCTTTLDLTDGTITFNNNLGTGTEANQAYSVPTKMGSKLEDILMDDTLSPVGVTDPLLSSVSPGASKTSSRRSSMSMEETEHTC
GPR151 activ: activators of human GPR151, primary screen, cell-based, PathHunter beta-arrestin, luminescence; G-protein coupled receptor 151 (Homo sapiens), Q8TDV0; PathHunter beta-arrestin GPR151 cells; activation, % at 11.2 µM; 650,000 compounds, 1% hits; AID 1508602, 2020; in the data active means activation above about 4.9%
FBW7 activator: FBW7 E3 ligase activators, primary screen, biochemical, AlphaScreen, human; normalized activity (activation), % at 26.1 µM; 650,000 compounds, 0.13% hits; AID 1259310, 2017; AlphaScreen FBW7–phospho-cyclin E peptide binding, activator screen; in the data active means normalized activity above about 1.9%;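 further: purified mutant Fbw7 with reduced substrate affinity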
TEAD-YAP inh: TEAD-YAP interaction inhibition, primary screen, TEAD-YAP interaction inhibitor project, luminescence, HEK-TIYL cells; TEAD-Gal4/YAP UAS-luciferase luminescence; inhibition, % at 9.12 µM; 640,000 compounds, 1.4% hits; in the data active means inhibition above about 32%
MITF inh conf: MITF inhibitors, retest of hits, confirmation, biochemical, AlphaScreen, triplicate; shares compounds with MITF primary; AlphaScreen MITF homodimerization, biotin/His-MITF beads; inhibition, % at 2.6 µM; 4,700 compounds, 16% hits;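 active means inhibition above a cutoff derived from the DMSO control wells, cut at about 28% in these data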;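 further: inhibitors lower the bead chemiluminescence by keeping MITF from dimerizing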
AlphaScreen DR: AlphaScreen optical interference compounds, dose response, counter-screen, biochemical, HTS | shares compounds with MITF primary | AlphaScreen optical interference counterscreen, cell-free | IC50, µM | 480 compounds, 6% hits; call rule not given here
AS interf ctr: AlphaScreen optical interference compounds, counter-screen for MITF inhibitor project, biochemical, triplicate | shares compounds with MITF primary | inhibition, % at 2.6 µM | LysRS AlphaScreen counterscreen, signal interference | 4,700 compounds, 7.6% hits;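 active means inhibition above a cutoff derived from the DMSO control wells, cut at about 30% in these data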
GPR151 conf act: GPR151 activators, triplicate retest, confirmation, cell-based, PathHunter beta-arrestin, luminescence; shares compounds with GPR151 activ; 6,700 tested, under 10 active; activation, % at 11.2 µM; AID 1508609, 2020; GPR151 PathHunter beta-arrestin cells, 90 min; % of EA-reagent control over plate median;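 active means mean percent activation across replicates above the confirmation screen cutoff of 4.91%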
GPR119 counter: GPR119 activators in beta-arrestin cells, counter-screen for GPR151 activator project, cell-based, PathHunter beta-arrestin, luminescence, triplicate; shares compounds with GPR151 activ; 90 min; 0 = compound-well median, 100 = enzyme-acceptor control; activation, % at 11.2 µM; 6,700 compounds, 0.3% hits; AID 1508611, 2020;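 active means mean percent activation in the counterscreen above 29.09%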;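 further: counterscreen on off-target GPR119 to flag nonselective hits from the GPR151 activator screen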
Each line names hits and unclear results; the compound was inactive in the other large screens (follow-up assays come after a bar, where shown).

CCN1CCN(c2nc3ccc(OC(=O)COc4ccccc4)cc3s2)CC1	none
Cc1cccc(C(=O)NNc2cc(=O)n(C)c(=O)n2C)c1	none
O=C(Nc1nc2ccc3ccccc3c2s1)c1ccc(Br)cc1	none
O=C(NCCNC(=O)c1ccccc1Br)c1ccccc1Br	none
COc1ccc(/C=C2\N=C(c3ccccc3)OC2=O)c(OC)c1OC	none
CC1CN(CCOc2ccc(Br)cc2Cl)CC(C)O1 (configuration not stated)	MITF primary 51 | MITF inh conf inactive | AS interf ctr inactive
COc1ccc(NC(=O)CN(C)CC(=O)Nc2ccccc2SC)cc1	MITF primary 75 | MITF inh conf inactive | AS interf ctr inactive
CCCCn1c(=O)[nH]c(=O)c2c1nc(-c1ccc([N+](=O)[O-])o1)n2C	MITF primary 79 | MITF inh conf 66 | AlphaScreen DR inactive | AS interf ctr inactive
CCN(CC)c1ccc(NC(=O)C2CC3CCCN3C23C(=O)N(C)c2ccccc23)c(C)c1 (configuration not stated)	none
CCOC(=O)CNC(=O)C(Cc1ccccc1)NC(=O)OCc1ccccc1 (configuration not stated)	none
COc1cc(NC(=O)Cc2nn(C)c(=O)c3ccccc23)cc(OC)c1OC	none
O=C(c1ccc([N+](=O)[O-])cc1)N1CCN(Cc2cccnc2)CC1	MITF primary 74.2 | MITF inh conf inactive | AS interf ctr inactive
O=C(c1cccc(Cl)c1)N1CCC(N2CCN(c3ccccc3)CC2)CC1	MITF primary 79.1 | MITF inh conf inactive | AS interf ctr inactive
Cc1ncn(-c2ccc(Nc3ncc4cccc(-c5ccc(F)cc5)c4n3)cc2)n1	none
Cc1ccc(C)n1-c1ccc(Cl)c(C(=O)O)c1	none
O=C(Cn1nnc(-c2ccc3c(c2)OCO3)n1)Nc1ccc(F)c(Cl)c1	none
COc1cc2nc(CN3CCCCCCC3)[nH]c(=O)c2cc1OC	none
Nc1noc2c1C(Cc1ccccc1)C1=C2CCCC1=O (configuration not stated)	none
CCN1CCN(C/C=C/c2ccccc2OC)CC1	MITF primary 51 | MITF inh conf inactive | AS interf ctr inactive
Cc1ccc(C2CC(=O)C=C(NCCc3ccccc3)C2)cc1 (configuration not stated)	none
Clc1ccc(CN2CCN(Cc3ccco3)CC2)cc1	MITF primary 86 | MITF inh conf inactive | AS interf ctr inactive
CCC[C@@H]1NC(=O)[C@H]2CN(Cc3cnn(-c4ccccc4OC)c3)CCN2C1=O	MITF primary 51.3 | MITF inh conf inactive | AS interf ctr inactive
COc1ccc(OC)c(CN2CCN(Cc3cc(OC)ccc3OC)CC2)c1	MITF primary 57.1 | MITF inh conf inactive | AS interf ctr inactive
Cc1oc(C(=O)O)cc1CSCCSCc1cc(C(=O)O)oc1C	MITF primary 52 | MITF inh conf 42 | AlphaScreen DR inactive | AS interf ctr inactive
COCCn1c(=S)[nH]c2cc(C(=O)NCc3ccc(C)cc3)ccc2c1=O	MITF primary 62.0 | MITF inh conf inactive | AS interf ctr inactive
COc1ccc(C(=O)N2CCN(Cc3ccc(Cl)cc3)CC2)cc1OC	MITF primary 53 | MITF inh conf inactive | AS interf ctr inactive
O=C(O)c1ccc(-n2cnnn2)cc1Cl	none
O=C(NCCc1c[nH]c2ccccc12)C1(c2cccs2)CCOCC1	none
CC1(C)CC(=O)C(C(c2ccccc2Cl)C2C(=O)CC(C)(C)CC2=O)C(=O)C1	none
O=C(/C=C/c1ccc2c(c1)OCO2)CC1(O)C(=O)N(Cc2ccccc2)c2ccccc21 (configuration not stated)	MITF primary 68.3 | MITF inh conf inactive | AS interf ctr inactive
CC(C)C[C@H]1NC(=O)[C@@H]2C[C@H](NCc3cnn(-c4cccc(Cl)c4)c3)CN2C1=O	none
Cc1cc(C)nc(NC(=O)c2cc(-c3ccncc3)nc3ccccc23)c1	none
Cc1cc(OCCCCNCCO)ccc1C(C)C	MITF primary 61.9 | MITF inh conf inactive | AS interf ctr inactive
CCCC(=O)Nc1nnc(SCc2cccc(F)c2)s1	none
OCCOCCN1CCN(Cc2cc(Br)cs2)CC1	MITF primary 71 | MITF inh conf inactive | AS interf ctr inactive
Cc1ccc(C)c(CN2CCN(CCOCCO)CC2)c1	MITF primary 81 | MITF inh conf inactive | AS interf ctr inactive
COc1ccccc1CN(C)CCc1ccccn1	MITF primary 67 | MITF inh conf inactive | AS interf ctr inactive
O=C1N[C@H](Cc2ccccc2)C(=O)N2CCN(C(=O)NC3CCCCC3)C[C@H]12	MITF primary 74.4 | MITF inh conf 71.5 | AlphaScreen DR inactive | AS interf ctr inactive
COc1ccc(NC(=O)c2cnc(N3CCN(c4ncccn4)CC3)c3ccccc23)cc1OC	MITF primary 63.3, GPR151 activ 5.3, TEAD-YAP inh 49.7 | MITF inh conf inactive | AS interf ctr inactive | GPR151 conf act inactive | GPR119 counter 29.5
CN(Cc1ccc(C(=O)NCc2ccccc2Cl)c(=O)[nH]1)Cc1nccn1C	MITF primary 51.6 | MITF inh conf 37.7 | AS interf ctr 77.6
COC(=O)N(C)c1nc2ccccc2s1	MITF primary 72.3, GPR151 activ 5.1 | MITF inh conf inactive | AS interf ctr inactive | GPR151 conf act inactive | GPR119 counter inactive
Cc1nc(S(=O)(=O)c2ccccc2)c(SCc2ccc([N+](=O)[O-])cc2)o1	MITF primary 61.9 | MITF inh conf inactive | AS interf ctr 32.9
COc1ccc(CN2CCC(N3CCCCC3)CC2)cc1	MITF primary 54 | MITF inh conf inactive | AS interf ctr inactive
